Measured values reported in PubChem BioAssay AID1851 (National Center for Advancing Translational Sciences (NCATS), 2009).
Among all 16,000 compounds or so, about 5,100 (32%) were called active. Not shown: some 25% with an inconclusive outcome. This is one part of the list. Values without a mark were called inactive. Calls come from the whole dose curve; as a rule, active = well fitted curve in the direction sought with a large enough effect; inconclusive = small, poorly fitted or top-dose-only effect, or effect the other way; inactive = no such curve, though single readings can be large or run the other way.

What follows are molecules tested against Cytochrome P450 3A4 (Homo sapiens) (UniProt P08684) (assay: Cytochrome panel assay with activity outcomes). Details: recombinant CYP, pro-luciferin dealkylation, luminescence, p450-cyp3a4; series mostly up to 57.1 µM; activity, negative = inhibition: at the top concentration.
% is set by controls: 0 for no effect and ±100 for the full control effect.

Sequence of Cytochrome P450 3A4 (Homo sapiens) (P08684 whole entry, looked up): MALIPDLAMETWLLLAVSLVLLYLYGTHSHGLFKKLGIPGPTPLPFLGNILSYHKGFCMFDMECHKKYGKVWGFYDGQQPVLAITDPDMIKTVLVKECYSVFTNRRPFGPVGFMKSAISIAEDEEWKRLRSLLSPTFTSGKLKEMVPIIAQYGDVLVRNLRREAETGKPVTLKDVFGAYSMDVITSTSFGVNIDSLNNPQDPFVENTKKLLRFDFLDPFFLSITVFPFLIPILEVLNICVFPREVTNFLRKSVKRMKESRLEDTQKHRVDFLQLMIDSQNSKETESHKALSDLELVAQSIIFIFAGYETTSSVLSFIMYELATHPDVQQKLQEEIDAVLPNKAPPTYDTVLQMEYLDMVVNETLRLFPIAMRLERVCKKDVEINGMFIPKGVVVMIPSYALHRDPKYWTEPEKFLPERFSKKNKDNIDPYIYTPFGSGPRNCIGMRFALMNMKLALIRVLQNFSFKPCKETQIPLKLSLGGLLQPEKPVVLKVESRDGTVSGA

Row | SMILES | activity, negative = inhibition | AC50
1 | O=C(Nc1ccc(Cl)cc1)OCc1cc(-c2ccccc2Cl)on1 | 28.2% [at 2.29 µM] | –
2 | Cc1cc(Cl)nc2ccc(Cc3ccc4nc(Cl)cc(C)c4c3)cc12 | – | 3.16 µM (active)
3 | COc1cc2nc(N(C)CCCNC(=O)[C@@H]3CCCO3)nc(N)c2cc1OC | -10.6% [at 25.6 µM] | –
4 | CCCCCCCCN1C(=O)N(C)C(N(O)C(=O)NC)C1(C)C (stereo not drawn) | – | 6.31 µM (active)
5 | COc1ccc(CNc2ncncc2-c2ccccc2C(F)(F)F)c(OC)c1 | – | 0.316 µM (active)
6 | O=C(CN1C(=O)c2ccccc2C1=O)NC1(C(=O)O)CCCC1 | -10.2% [at 11.4 µM] | –
7 | COC(=O)N1CCC2(CCCN(C(=O)Nc3ccccc3)C2)CC1 | -23.6% | –
8 | O=C(Nc1cccc(F)c1)/C(=C\c1ccco1)NC(=O)c1cccs1 | -8.91% [at 2.29 µM] | –
9 | O=C(N/N=C\c1cn(-c2ccccc2)nc1-c1ccccc1)c1ccc(Br)o1 | – | 3.98 µM (active)
10 | c1nc(NCCN2CCOCC2)c2cc(-c3ccc4c(c3)OCO4)ccc2n1 | – | 5.01 µM (active)
11 | O=C(Cc1ccc(Cl)cc1)NNC(=O)Nc1cccc2ccccc12 | -12.3% [at 2.29 µM] | –
12 | COc1ccc(NC(=O)N2CCCC3(CCN(C(=O)c4ccco4)CC3)C2)cc1 | – | 15.8 µM (active)
13 | C/C(=N/O)c1ccc2cc(Br)c3ccccc3c2c1 | -23.8% [at 11.4 µM] | –
14 | O=C(CN(Cc1ccco1)C(=O)c1cccc(Cl)c1)Nc1c(Cl)cc(Cl)cc1Cl | – | 11.2 µM (active)
15 | COc1ccc(CNc2ccnc(-c3ccccc3CN(C)C)n2)c(OC)c1 | – | 5.01 µM (active)
16 | CCCc1nnc(NC(=O)c2cccs2)s1 | – | inactive
17 | COc1ccc(-c2cc(C(F)F)nc(-n3nc(C)cc3C)n2)cc1 | – | 10 µM (active)
18 | C[C@@]12C[C@H](O)[C@@H]3[C@H](CCC4=CC(=O)CC[C@]43C)[C@H]1CC[C@@H]2c1csc(N)n1 | – | 2.51 µM (active)
19 | CCOC(=O)N1CCN(C(=O)C(CC)n2nc(C)c3sc4ccccc4c3c2=O)CC1 (stereo not drawn) | – | 7.08 µM (active)
20 | Cc1ccc(NC(=O)c2c(C(F)(F)F)nn(C)c2SCc2cccc(C(F)(F)F)c2)cc1C | – | 3.16 µM (active)
21 | CC1CN(C(NC(=O)C(C)(C)C)C(Cl)(Cl)Cl)CC(C)O1 (stereo not drawn) | -27.5% | –
22 | COc1ccc(S(=O)(=O)N2CCC(N3CCCCC3)CC2)cc1 | – | inactive
23 | Nc1nc(Cl)cc(N2CCOCC2)n1 | -4.16% | –
24 | CCn1c(CCCc2nc3c([nH]2)c(=O)n(C)c(=O)n3C)nc2c1c(=O)n(C)c(=O)n2C | -26.8% [at 11.4 µM] | –

Row | SMILES | activity, negative = inhibition | AC50
25 | CCOC(=O)N1CCN(C(=O)CN(C)S(=O)(=O)c2ccc3c(c2)C(C)(C)C(=O)N3C)CC1 | -22.1% | –
26 | [Cu].[O-]/N=C1/C(=[OH+])Nc2ccccc21.[O-]Nc1c(O)[nH]c2ccccc12 | 1.34% [at 11.4 µM] | –
27 | COc1ccc(C(=O)N/N=C2/C(=O)c3c(C)cc(C)cc3CC2(C)C)cc1 | – | 3.16 µM (active)
28 | CN(Cc1ccco1)c1ncncc1-c1cccc(C#N)c1 | – | 7.94 µM (active)
29 | Cc1nn(C)c(Cl)c1NC(=O)OCc1ccc(F)cc1 | -35.1% | –
30 | COc1cccc(-c2nccc(NCc3cccc(C)c3)n2)c1 | – | 3.98 µM (active)
31 | CCn1c(CC(=O)Nc2ccc(C)cc2)nnc1SCC(=O)NCCc1ccccc1 | – | 10 µM (active)
32 | NCCCC(=O)O | -1.16% | –
33 | Cc1cc(Cl)nc(NC(=O)CSc2ccc(Cl)cc2)n1 | -7.2% [at 11.4 µM] | –
34 | c1ccc(-c2nc(NCCCn3ccnc3)c3oc4ccccc4c3n2)cc1 | – | 1 µM (active)
35 | CCc1c2c(nc3cccc(OC)c13)OC(CC)C2 (stereo not drawn) | -7.79% | –
36 | Cc1ccc(CONC(=O)/N=C/N(C)C)cc1 | -12.6% | –
37 | Cc1cc(C(=O)N/N=C/c2cccc(OC(=O)c3ccco3)c2)n[nH]1 | 7.86% [at 2.29 µM] | –
38 | Cn1cnc([N+](=O)[O-])c1Sc1nc(N)nc2c1ncn2Cc1ccccc1 | -11.4% [at 11.4 µM] | –
39 | Cc1cccc(CNc2ncncc2-c2cccnc2)c1 | – | 0.631 µM (active)
40 | CCCC[C@@H]1C[C@H]1C(NC(=O)c1ccccc1)c1ccccc1 (stereo partly drawn) | – | 12.6 µM (active)
41 | Cc1ccc(CN2C(=O)CCC2C(=O)NCc2cccnc2)cc1 (stereo not drawn) | – | 2.24 µM (active)
42 | COc1cccc(=O)c2c(C)n(-c3cc(C)cc(C)c3)c(C)c12 | – | 4.47 µM (active)
43 | Cc1cc(C)nc(NC(=O)/C=C/c2ccc(Cl)cc2Cl)c1 | 4.58% [at 2.29 µM] | –
44 | COc1ccccc1CN1CC[C@@]2(CCCN(C(=O)c3c(C)noc3C)C2)C1 | – | 1.58 µM (active)
45 | COC(=O)C/C=C\[C@H](C)[C@H](CO)NS(=O)(=O)c1ccc(C)cc1 | -5.02% [at 11.4 µM] | –
46 | COc1ccccc1CNc1ccnc(-c2cccc(C#N)c2)n1 | – | 3.98 µM (active)
47 | CCCCN1CCC(n2c(=O)[nH]c3ccccc32)CC1 | -14.6% | –
48 | CO[C@H]1COC(=O)C/C=C\[C@H](C)COC(=O)[C@@H](C)NC(=O)C/C=C\[C@@H]1C | -29.4% [at 11.4 µM] | –

Row | SMILES | activity, negative = inhibition | AC50
49 | CCCc1cc2c(cc1NC(=O)c1ccc(Br)cc1)OCO2 | – | 1.12 µM (active)
50 | CCNc1ncc2nc(-c3ccc(Cl)cc3)c(=O)n(C)c2n1 | -10.1% | –
51 | COCCn1c(=O)c(C)nc2cnc(N3CCNCC3)nc21 | -23.2% | –
52 | COc1ccccc1-c1ccc2ncnc(N(C)C)c2c1 | – | 5.01 µM (active)
53 | O=C(c1csnn1)N1CCC2(CCCN(c3ccccc3)C2)CC1 | – | 12.6 µM (active)
54 | CC(C)CNC(=S)N1CCN(C)CC1 | -5.69% | –
55 | COc1cccc([C@@H]2Oc3ccc(OC)cc3C(=O)[C@H]2O)c1 | – | 3.98 µM (active)
56 | CN1CCCC1CCNC1C2CC3CC(C2)CC1C3 (stereo not drawn) | -0.75% [at 2.29 µM] | –
57 | Cc1ccccc1OCC(O)Cn1c(NCc2ccccc2)nc2c1c(=O)[nH]c(=O)n2C (stereo not drawn) | – | 11.2 µM (active)
58 | Cc1[nH]c2ccccc2c1-c1cc(-c2cc(-c3c(C)[nH]c4ccccc34)on2)no1 | -5.38% [at 11.4 µM] | –
59 | COc1ccc(-c2cc(C(F)(F)F)nc(NCc3cccnc3)n2)cc1 | – | 4.47 µM (active)
60 | Cc1ccc(C(=O)CN(C(=O)c2ccc(Cl)cc2)N2C(=O)c3ccccc3C2=O)cc1 | – | 10 µM (active)
61 | c1ccc(CNc2ncncc2-c2ccoc2)cc1 | – | 2 µM (active)
62 | O=C(NCCCN1CCc2ccccc2C1)Nc1ccc(Cl)cc1 | 18.3% | –
63 | CO[C@@H]1COC(=O)[C@H]2CCCN2C(=O)[C@@H](C)COC(=O)C/C=C\[C@H]1C | -15.8% [at 11.4 µM] | –
64 | COc1ccccc1CNc1ccnc(-c2ccoc2)n1 | – | 2.51 µM (active)
65 | O=C(CS(=O)c1cccc(Cl)c1)Nc1ccccc1Cl (stereo not drawn) | – | 14.1 µM (active)
66 | NC(=S)Nc1cc2ccccc2c2ccccc12 | – | 15.8 µM (active)
67 | CN1CCN(C(=O)c2ccc(-n3cccc3)cc2)CC1 | -11.5% | –
68 | O=S(=O)(O)c1ccc(N=Nc2ccc3c(S(=O)(=O)O)cccc3c2O)c2ccccc12 | -9.88% [at 11.4 µM] | –
69 | CCOc1cc(NC(=O)c2ccccc2[N+](=O)[O-])c(OCC)cc1NC(=O)CC(C)C | 3.38% [at 2.29 µM] | –
70 | O=C(O)[C@H](Cc1cc(I)c(O)c(I)c1)C1CCCCC1 | -12.6% [at 11.4 µM] | –
71 | CSc1nsc(SC)c1NC(=O)Nc1ccccn1 | -5.92% | –
72 | N#C/C(=C\c1ccc(O)c(O)c1)C(N)=O | -22.9% | –

Row | SMILES | activity, negative = inhibition | AC50
73 | CCCN1C(=O)/C(=C/c2ccc(C)s2)SC1=Nc1ccc(OC)cc1 | – | 14.1 µM (active)
74 | COc1ccc(Nc2ncnc3sc(-c4ccccc4)cc23)cc1 | – | 11.2 µM (active)
75 | CCC(C#CCN1CCCCC1)(CC)OCCC#N | -12.9% | –
76 | O=C(Nc1ccc2nc(-c3ccc(Br)o3)[nH]c2c1)c1ccco1 | – | 14.1 µM (active)
77 | Cc1ccc(NC(=O)CCC(=O)NNC(=O)c2ccco2)cc1C | -4.43% [at 2.29 µM] | –
78 | CCCS(=O)(=O)N1CCCC(C(=O)NCc2cccnc2)C1 (stereo not drawn) | -7.24% [at 2.29 µM] | –
79 | COC(=O)[C@@H]1[C@@H](O)[C@]2(O)c3ccccc3O[C@]2(c2ccccc2)[C@H]1c1ccccc1 | -17.3% [at 11.4 µM] | –
80 | C=CCN=C1CC(C)(C)CC(=O)/C1=C(/O)CCC(=O)OC | -3.27% | –
81 | CCCn1nc2cc(C(=O)NCc3ccc4c(c3)OCO4)ccc2c1OCC | 32.6% [at 2.29 µM] | –
82 | c1cc(CSSCc2ccncc2)ccn1 | – | 2.51 µM (active)
83 | Cc1ccc(OC(=O)c2ccc(N3CCOCC3)c([N+](=O)[O-])c2)cc1 | 19.3% | –
84 | CO[C@H]1COC(=O)[C@H]2CCCN2C(=O)[C@@H](C)COC(=O)C/C=C\[C@@H]1C | -39.8% [at 11.4 µM] | –
85 | Cn1c(CN2CCCC2)nc2cc(NC(=O)C3CCCCC3)ccc21 | -14.1% | –
86 | Cc1cccc2c1OCC/C2=N\NC(=O)COc1ccccc1Cl | 0.168% | –
87 | NC(=O)OC[C@H](O)COc1ccc(Cl)cc1 | – | inactive
88 | Clc1ccc(/C=N/Nc2nnc(-c3ncc[nH]3)c3ccccc23)cc1 | – | 15.8 µM (active)
89 | Cc1ccccc1-c1cncnc1NCc1ccccc1 | – | 0.316 µM (active)
90 | O=C(O)CC[P+](c1ccccc1)(c1ccccc1)c1ccccc1 | 9.68% [at 11.4 µM] | –
91 | CCOc1cc(CNc2ccc(OC)cc2)cc(Br)c1OCC(=O)NC(C)(C)C | – | 15.8 µM (active)
92 | COc1cccc(Nc2ncc3nc(-c4cccs4)c(=O)n(CCC#N)c3n2)c1 | – | 6.31 µM (active)
93 | COc1ccc(-n2nc3cc(C)c(NC(=S)NC(=O)c4ccccc4C)cc3n2)cc1 | -17.3% [at 11.4 µM] | –
